Screens (PubChem BioAssay)
TcdB inh: TcdB glycohydrolase inhibitors, primary screen, biochemical, single point, plate reader; Toxin B (Clostridioides difficile), P18177; TcdB glycohydrolase enzymatic assay; inhibition, % at 9.99 µM; 0.24% of 350,000 active; in the data active = inhibition above about 10%
VHR inh abs: VHR1 phosphatase inhibitors, primary screen, biochemical, absorbance, uHTS; Dual specificity protein phosphatase 3 (Homo sapiens), P51452; 0.52% of 290,000 active; inhibition, % at 13.3 µM; recombinant VHR phosphatase, pNPP absorbance; in the data active = inhibition above about 50%
Target sequence (P51452 whole entry, looked up): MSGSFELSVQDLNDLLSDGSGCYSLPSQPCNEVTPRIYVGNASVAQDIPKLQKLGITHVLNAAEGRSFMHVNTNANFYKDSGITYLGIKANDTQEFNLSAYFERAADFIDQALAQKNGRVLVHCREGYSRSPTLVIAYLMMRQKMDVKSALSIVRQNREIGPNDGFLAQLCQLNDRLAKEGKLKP
Vc quorum ag-1: inducers of Vibrio cholerae quorum light production without autoinducers, primary screen, BH1578 luxS cqsA deficient, single point; V. cholerae BH1578 lux reporter, luminescence, 6 h; activation, % at 18.7 µM; 0.16% of 350,000 active; AID 588436, 2011; in the data active = activation mostly above about 9.7%, no sharp cut-off
PfHsp40 rescue: rescue of yeast from PfHsp40 toxicity, primary screen, S. cerevisiae, ATP luminescence; 0.68% of 340,000 active; growth rescue, % at 12.5 µM; S. cerevisiae expressing PfHsp40, growth rescue; in the data active = growth rescue above about 28%, passing the limit was not always enough;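 also: yeast W303a lacking pdr1 and pdr3 grown in galactose medium; growth measured after three days at 30 °C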
Yp Topo-I inh: Yersinia pestis topoisomerase I inhibitors, primary screen, biochemical, cleavage product accumulation, plate reader, single point; DNA topoisomerase I (Yersinia pestis CO92); Y. pestis Topo-I cleavage product accumulation; activity, % at 10 µM; 0.064% of 360,000 active; in the data active = activity above about 50%, passing the limit was not always enough
Mtb BioA inh: M. tuberculosis BioA enzyme inhibitors, primary screen, biochemical, plate reader, single point, HTS; 7,8-diaminopelargonic acid synthase BioA (Mycobacterium tuberculosis); purified M. tuberculosis BioA enzyme; inhibition, % at 9.99 µM; 0.096% of 360,000 active; in the data active = inhibition above about 40%
Vc quorum ag-2: V. cholerae lux activation without autoinducers – BH1578 luxS cqsA deficient, cherry-pick, plate reader, dose response; shares compounds with Vc quorum ag-1; V. cholerae BH1578 lux reporter, luminescence, 6 h; activation, % at 50 µM; 620 tested, under 10 active; AID 602243, 2012; call rule not given here
HeLa 24h tox: HeLa cell cytotoxicity, dose response, cytotoxicity control, 24 h, dry powder | shares compounds with Vc quorum ag-1 | HeLa viability, CellTiter-Glo ATP luminescence | activity change, negative = cytotoxicity, % at 35 µM | 25 tested, under 10 active;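 active = signal drop with fitted half-maximal concentration at or below twice the highest valid dose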
* = called active by the depositor; i = inactive; u = inconclusive; x = no result given; + = active, no number. Rows were chosen to be rich in hits. Some 1.2% of all compounds tested hit in one or more screens of this group.

SMILES | TcdB inh | VHR inh abs | Vc quorum ag-1 | PfHsp40 rescue | Yp Topo-I inh | Mtb BioA inh | Vc quorum ag-2 | others
Cc1ccc(C)c(NC(=O)CN(C)C(=O)CCN2C(=O)c3ccccc3C2=O)c1 | x | 28 | 25* | 0 | -3 | 0 | 0
O=C(OC1CCN(c2ncc(C(F)(F)F)cc2Cl)CC1)c1ccc(Cl)cc1 | x | 10 | 12 | -1 | -2 | 0 | 0
CCCn1nnnc1NCc1ccc(N(CC)CC)cc1 | -1 | -16 | x | -2 | -3 | 1 | i | HeLa 24h tox=-3
Fc1ccc(NCc2cn3ccccc3n2)cc1 | x | -2 | 17* | 2 | 2 | -1 | 1
Cc1c(C(=O)c2ccc(F)cc2F)c2ccccn2c1CCc1ccccn1 | 3 | x | 12 | x | 27 | x | 0
O=c1c2ccccc2nnn1CSc1nnc2ccccn12 | x | 28 | 40* | 1 | -5 | -1 | 6
Cc1nnc(Cl)c2nn(-c3ccccc3F)c(C)c12 | 0 | 2 | 0 | -2 | 2 | 3 | x
CCOc1cc(C)c(Cl)cc1S(=O)(=O)NC1CC(C)(C)NC(C)(C)C1 | x | -2 | 0 | 0 | -2 | x | x
C[C@H]1CN([C@@H](C)CO)C(=O)c2cccc(NC(=O)C3CC3)c2O[C@H]1CN(C)S(=O)(=O)c1cccs1 | 0 | x | 24 | -1 | 8 | -3 | 0
CC(C)(C)c1ccc(C(=O)OCC(=O)NC2CC2)cc1 | 3 | x | 26 | 0 | 3 | 0 | 18
Cc1cc(S(=O)(=O)N2CCCCC2)ccc1OCC(=O)N1CCOCC1 | 1 | 21 | -4 | -1 | -2 | -2 | x
Cc1cc(C)c(S(=O)(=O)Nc2ccccn2)c(C)c1 | 0 | -8 | 52* | 0 | -2 | -3 | 0
O=C(c1cc2cc(Cl)ccc2oc1=O)N1CCCC1 | x | -18 | 7 | -1 | -1 | -2 | 0
O=C(COC(=O)c1ccc([N+](=O)[O-])o1)NC1CCCC1 | 1 | x | i | 3 | -7 | -2 | x
COc1ccccc1CCC(=O)OCC(=O)c1c(N)n(CC(C)C)c(=O)n(C)c1=O | -1 | x | i | -1 | 18 | 2 | x
CC1(C)CN(c2cccc(-c3ccnc4ncnn34)c2)C1=O | 1 | 20 | -3 | 0 | 8 | 0 | x
CCOC(=O)/C=c1\s/c(=C\c2c(OC)ccc3ccccc23)c(=O)n1CC(=O)NCC1CCCO1 (stereo not drawn) | 1 | 6 | i | 0 | 7 | -3 | x
Cc1nc(=O)c(-c2ccccc2)c(C)n1CCCCCC(=O)O | x | 8 | 17* | 1 | 0 | 0 | 0
CN(C)Cc1c(O)c(Cl)cc2c3c(c(=O)oc12)CCCC3 | x | 13 | x | 2 | 6 | 3 | x
Cn1c(CNc2cccc(Cl)c2)nnc1SCC(=O)OC1CCCCC1 | x | 14 | 17* | 4 | 35 | 3 | 0
COc1cc(C2N(c3ccccn3)C(=O)C3CCCN32)cc(OC)c1OC (stereo not drawn) | x | 22 | 26* | 0 | 8 | 0 | 0
CCCC(=O)Nc1cc(Cl)ccc1C | 2 | 32 | i | -1 | -1 | x | x
Cc1ccc(CN(Cc2cc3cc(C)ccc3[nH]c2=O)C(=O)N2CCOCC2)cc1 | x | -20 | 17* | -1 | 2 | 0 | 7
CN(CCO)c1nc(N)c2c(N)nc3c(c2c1C#N)CC(=O)N3C1CCCC1 | x | 65 | x | x | x | x | x
Nc1c(Cl)ncnc1NCCO | -1 | 4 | 0 | -1 | -14 | 1 | x
SMILES | TcdB inh | VHR inh abs | Vc quorum ag-1 | PfHsp40 rescue | Yp Topo-I inh | Mtb BioA inh | Vc quorum ag-2 | others
CC(C)N(Cc1nccn1C)C(=O)C1CCC(=O)N(CCc2ccccc2)C1 (stereo not drawn) | -1 | x | 0 | x | 0 | -1 | x
CCNC(=O)CCSc1nnc(-c2ccco2)o1 | 6 | -1 | 835* | 2 | 0 | x | i
CCOc1ccccc1NC(=O)COc1ccc2c(c1)OCO2 | -2 | 12 | 0 | -1 | 26 | -2 | x
Cc1ccc(S(=O)(=O)NCCC(=O)O)cc1 | x | -2 | 33* | 1 | 2 | -1 | 0
Cc1ccc(S(=O)(=O)Nc2cccc3c2O[C@H](CN(C)Cc2ccccc2)[C@H](C)CN([C@H](C)CO)C3=O)cc1 | 0 | x | x | x | x | 1 | x
COc1ccc(-c2nnc3c4ccccc4c(C)nn23)cc1 | x | 3 | 12 | 0 | 2 | 1 | 2
CC(C)Oc1ccc(C(=O)Nc2cc(S(=O)(=O)N3CCOCC3)ccc2N2CCOCC2)cc1 | 1 | x | 2 | 0 | 2 | 1 | 0
O=C(Oc1ccc(N(C(=O)c2ccncc2)S(=O)(=O)c2cccs2)cc1)c1ccncc1 | 1 | 8 | i | 1 | 5 | x | x
O=C(CN1CCOCC1)N[C@H]1CC[C@H](CCNC(=O)Nc2cc(F)ccc2F)O[C@H]1CO | 0 | x | x | x | x | -1 | x
CCCn1c(NC(=O)C2CCN(S(=O)(=O)c3cccs3)CC2)nc2ccccc21 | x | 47 | i | 1 | 9 | 0 | x
COc1ccc(C(=O)OCC(=O)NC2CC2)cc1S(=O)(=O)Nc1ccc(C)cc1 | 0 | x | 1 | 2 | -8 | 2 | x
COc1cc(C(N)=O)cc(Br)c1OC | x | 2 | 25* | 0 | 2 | x | 0
Cc1noc(C)c1S(=O)(=O)N(C)C[C@@H]1Oc2ccc(NC(=O)Cc3cn(C)c4ccccc34)cc2CC(=O)N([C@@H](C)CO)C[C@@H]1C | -1 | x | x | x | x | 0 | x
CSC1CCCCC1(O)CSc1nc2ccccc2o1 (stereo not drawn) | x | 7 | 0 | u | 14 | -1 | x
CC(=O)Nc1ccc(NC(=O)COC(=O)c2ccc([N+](=O)[O-])o2)cc1 | 1 | x | i | 0 | 8 | -1 | x
Cc1ccc(S(=O)(=O)N(C(=O)c2ccncc2)c2ccc(OC(=O)c3ccncc3)c3ccccc23)cc1 | 0 | 13 | i | 1 | 5 | x | x
Cc1ccc(OCCNC(=O)c2ccc(C)o2)cc1 | 0 | x | 59* | -2 | -11 | -1 | 105
O=S(=O)(c1ccc(S(=O)(=O)n2cnc3ccccc32)cc1)N1CCCCCC1 | x | 26 | x | -1 | 6 | -1 | x
OCCn1c(SC2CCCCC2)nc2ccccc21 | x | 8 | 17* | 2 | 16 | 0 | 0
